# Assays:
# Conditions in all cases: concentration: 1 μM, replicates: in singlicate; n = 1
# MARK4 = test system: MARK4
# MAST1 = test system: MAST1
# MEK1 = test system: T1, MEK1
# T1 construct: gene MAP2K1
# MEK2 = test system: T2, MEK2
# T2 construct: gene MAP2K2
# MEK3 = test system: T3, MEK3
# T3 construct: gene MAP2K3
# MEK4 = test system: T4, MEK4
# T4 construct: gene MAP2K4
# MEK5 = test system: T5, MEK5
# T5 construct: gene MAP2K5
# MEK6 = test system: T6, MEK6
# T6 construct: gene MAP2K6
# MELK = test system: MELK
# MERTK = test system: MERTK
# 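Also: KINOMEscan kinase panel screen.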
Compound,%Inh (MARK4),%Inh (MAST1),%Inh (MEK1),%Inh (MEK2),%Inh (MEK3),%Inh (MEK4),%Inh (MEK5),%Inh (MEK6),%Inh (MELK),%Inh (MERTK)
Nc1n[nH]c2ncc(-c3ccccc3)cc12 [SB-517081],0%,0%,0%,1%,0%,0%,85%,4%,0%,0%
Cc1nnc(-c2ccc(C)c(-c3ccc(C(=O)O)cc3)c2)o1 [GW608005],21%,0%,0%,0%,0%,14%,0%,0%,0%,25%
CN(C)c1cc(-c2ccc3c(N)n[nH]c3c2)nc(N)n1 [GSK2219329],1%,0%,0%,0%,0%,0%,13%,8%,0%,21%
CCC(=O)c1c(-c2ccccc2)c2cc(Cl)ccc2c(=O)n1Cc1cc(C(=O)NC2CC2)n(C)n1,13%,47%,6%,3%,2%,8%,11%,22%,0%,5%
